Data from ChEMBL document CHEMBL3988442, “University of Dundee, Small-Polar-MMV Screening Library” (2021).
In all, about 48,000 compounds went through this assay and about 13,000 (27%) showed an effect of 50% or more. This is one part of the list.

What follows are compounds tested on Wolbachia pipientis (assay: Anti-Wolbachia Cell-Based Screen). Conditions: 5 µM.
Format: functional
Design: scale not given: in the data most compounds retested in dose-response had high values

SMILES	Percent Effect [%]
Cc1cnc2n(c1=O)CC(C(=O)Nc1cccc3cccnc13)CS2 (centres undefined)	0.1912
Cc1csc(C(C#N)C(=O)NCc2ccccc2)n1 (centres undefined)	0.1394
COCCCN1CCC(N(Cc2noc(C)n2)C(C)=O)C1 (centres undefined)	116.1
N#Cc1ccnc(N2CCN(C(=O)Cc3ccc4c(c3)CCO4)CC2)c1	-0.6491
Cl.O[C@@H]1CN(Cc2cccc(F)c2)CC[C@H]1NCc1ccccn1	63.1
COc1cc(NC(=O)c2cccc(N(C)C)c2)cc(OC)c1	6.421
CN(C)C(=O)Cc1nc(CN2CCn3c(nnc3C3CC3)C2)cs1	2.901
c1coc(CN2CCc3ncnc(C4CCOC4)c3CC2)c1 (centres undefined)	-7.93
C[C@@H](N)C(=O)N1CCC(c2[nH]ncc2-c2ccccc2)CC1	132.4
CCc1cnc2c(c1Nc1ccc(C)c(F)c1)c(=O)n(C)c(=O)n2C	84.08
O=C(CN1C(=O)CCC1=O)NCCc1nc(C2CC2)cc(C(F)(F)F)n1	102.8
CCn1cnnc1CNC(=O)NCC(C(C)C)N1CCOCC1 (centres undefined)	-2.117
COCCN(C)C[C@@H]1CN(C(=O)c2ccc3c(c2)OCO3)C[C@@H]1CO	100.3
O=C(COc1ccc2c(c1)CCC2)NS(=O)(=O)c1cncc(Br)c1	-16.45
CNc1c(NCc2ccco2)c(=O)c1=O	113.6
Cc1ncsc1CN1CC[C@H]2OCC[C@@]2(C(=O)N2CCOCC2)C1.O=C(O)C(F)(F)F	1.512
Cc1noc([C@@H]2C[C@H](NC(=O)Nc3cccc(F)c3)CN2C)n1	-4.092
CC(=O)Nc1nc(CN2CCCC2Cn2cccn2)cs1 (centres undefined)	-22.51
COc1c(CNC2CCN(C(=O)C(C)C)CC2)c(C(C)C)nn1C	121.5
CCNC(=O)C(C)NC(=O)Nc1ccccc1SC(F)(F)F (centres undefined)	-8.555
CC(C)n1ccnc1C1CCCN(c2ccncc2F)C1 (centres undefined)	20.23
CN(CC1CC1)c1ccc2ccc(C(=O)NC3CCCCC3)cn12	118
Cc1ccc2c(c1)OCCCC2NC1CCN(C)CC1 (centres undefined)	11.04
O=C(NCc1cnc2n1CCN(Cc1nccs1)C2)c1ccno1.O=C(O)C(F)(F)F	-12.49
O=C(CC1CC1)N1Cc2nccn2CC(CN2CCCC2)C1 (centres undefined)	-4.92
CC(C)(C)OC(=O)NC(C)(C)c1noc(Cn2ccnc2)n1	11.22
CCSCCn1c(=O)n(Cc2ccc(F)cc2)c2ncc(C(=O)O)cc21	-21.36

SMILES	Percent Effect [%]
COc1ccc(-n2ccc(C(=O)N(CCN(C)C)C(C)C)n2)cc1	158.8
CCN1CC2(CCC1=O)CCN(Cc1cccc(C#N)c1)CC2	-7.959
CC(=O)NCC(=O)N1Cc2cnc(CC(C)C)nc2C1	15.63
CCC[C@@H]1CN(S(=O)(=O)c2ccc(C)c(F)c2)C[C@H]1N(C)C	-4.153
CC(NCC1CCN(CCO)CC1)c1cccnc1 (centres undefined)	-1.701
COc1ccc(CN2CCC(O)(CN3CCCCC3)C2)c(C)c1 (centres undefined)	1.46
CC(C)n1c(C2CCCN(CC(N)=O)C2)nc2ccccc21 (centres undefined)	-123.1
CCCNC(=O)c1ccc2c(OC)n(C)nc2c1	-11.42
CC(C)C[C@@H]1N[C@H](C(=O)NC2CCOCC2)Cc2c[nH]c3cccc1c23	-3.699
Cc1cnc(C)c(N2CCN(Cc3ccc(C)c(C)c3)CC2)n1	-24.43
O=C(O)C(F)(F)F.O=C([C@H]1CN(Cc2ccoc2)C[C@H]2OCC[C@@H]12)N1CCCCO1	-7.154
Cc1ccc(NC2CCCN(CCCc3ccccc3)C2)nn1 (centres undefined)	90.19
O=C(Cn1ccc2c(Cl)cccc21)Nc1nc[nH]n1	213.7
O=C(CCc1cccs1)N1CCCC(N2CCNC2=O)C1 (centres undefined)	103.5
Cc1nc(N(C)C)ncc1C(=O)NCCc1csc(-c2cnccn2)n1	-3.2
O=C(c1ccn(-c2ccc(F)cc2)n1)N(CCO)Cc1cccnc1	6.446
COc1cc2[nH]c(=O)c(CN3CCCC3C)cc2c(OC)c1OC (centres undefined)	-17.42
CN(C)CCN1C(=O)C[C@@H]2[C@@H]1CCN2S(=O)(=O)c1ccccc1.O=C(O)C(F)(F)F	-18.17
CCn1cc(S(=O)(=O)N(C)Cc2c(Br)cnn2CC)c(C)n1	5.348
COCCN1CCC2(CC1)CN(CCn1cccn1)C(=O)CO2.O=C(O)C(F)(F)F	-17.67
CCNc1ncc(C(=O)N2CCC(c3ccccc3C(=O)O)C2)cn1 (centres undefined)	-1.411
N#Cc1ccc(CC(=O)N2CCC(Nc3cccnn3)CC2)cc1	101.7
CC(C)OC(=O)N1CCCCC1CCn1cccn1 (centres undefined)	30.12
O=C(O)[C@@H]1CN(Cc2nc3ncccn3n2)C[C@H]1c1cccc(F)c1	4.961
CC(=O)N1CCC2(CCN(CC3CCCCC3)C2)CC1	-14.93
O=C(NC1CC(F)(F)C1)[C@]12COC[C@H]1CN(Cc1ccsc1)C2	-6.897
O=C(CCC1CCCC1)NCc1nnc2ccccn12	1.32

SMILES	Percent Effect [%]
c1cc(CN2CCC(CCn3cccn3)CC2)cc(Cn2cccn2)c1	-8.775
CCCn1cnc2c1CN(C(=O)c1ccc(F)cc1)[C@H](C(=O)OC)C2	6.422
COc1ccc2ccccc2c1CNCC1CCS(=O)(=O)C1.Cl (centres undefined)	9.511
Cn1cc(-c2nnc3sc(C4CC4)nn23)cn1	89.59
Cc1nn(-c2ccccc2)c(C)c1-c1ccnc(N2CCCOCC2)n1	7.099
CN1CC[C@@H]2[C@@H]1CCN2Cc1ccc2c(c1)OCO2	-14.63
CNc1cccc(C2CCN(C(=O)c3cccnc3)CC2)n1	107.8
COc1ccc(-c2nc(CCNc3nnc(C)c(C)c3C#N)co2)cc1	14.52
Cn1cnnc1C1CCCN(C(=O)CCc2ccc3c(c2)OCO3)C1 (centres undefined)	6.982
CN(Cc1cc(-c2cccnc2)no1)C(=O)C1CCCN1S(C)(=O)=O (centres undefined)	-3.149
CCN1CCN(C(=O)C2CCOC2)c2ccccc21 (centres undefined)	120.4
Cc1nc2c(c(NCc3nc4ccccc4s3)n1)CCNCC2	4.643
O=C1CC(c2ccc(C(=O)O)cc2)c2ncn(-c3ccc(Cl)cc3)c2N1 (centres undefined)	-3.148
Cn1nccc1-c1cnc2n1CCC21CCN(C(=O)C2(C)CC2)CC1	98.02
Cc1cc(C)n(CC2CN(CCc3ccncc3)CCO2)n1 (centres undefined)	-8.109
COc1cc(N(C)Cc2noc(CC(C)C)n2)ncn1	117.3
COc1cc(CCC(=O)N2CCC(c3cc4ncccc4[nH]3)CC2)on1	86.08
CCC(C)(N)c1nc(=O)c(C(C)C)c(C)[nH]1.Cl (centres undefined)	-21.29
COCC(=O)Nc1ccc(Sc2nncn2C)c(Cl)c1	2.363
COc1cc(CNC(=O)Nc2nnc(C(F)(F)F)s2)ccc1O	-18.17
Cc1ccc(NC(=O)C2CSCN2C(=O)c2cnccn2)c(C)c1 (centres undefined)	-0.3998
O=C(c1cscn1)N1CCCC12CCCN(S(=O)(=O)c1ccccc1)C2 (centres undefined)	-2.919
Cc1cc2c(cc1Cl)C=CC1(CCN(CC(=O)N3CCOCC3)CC1)O2	104
Cn1cc(-c2cnc(-c3ccnn3C)nc2)cc1C(=O)NC1CC1	95.89
Cc1cc(C(=O)N2C[C@@H]3COC[C@]3(c3nnc(C4CC4)o3)C2)on1	-20.3
